# Test results taken from the supplement of paper PMC6555819.
# System: VDR homodimer (NR concentration 270 nM)
# Experiment: PBM binding z-score (relative to random genomic background probes); higher = stronger binding; sequences stand for … in GC…GCGATTGACAGCGTAGAATGAAGG
# Summary of the method: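 Custom Agilent 4×180K protein-binding microarrays carried double-stranded probes. Their 34-nt variable regions held direct-repeat seeds, single-nucleotide variants, half-site ablations and random human genomic background sequences. Arrays were incubated 1 h with ligand-free nuclear receptor dimers in PBS pH 7.4, 2% milk, 0.02% Triton X-100, 1 mM DTT, 0.2 mg/mL BSA and 0.4 mg/ml salmon testes DNA. Antibodies against each partner (one per run) detected binding, and scanned fluorescence was regression-normalized. Binding z-scores use random background probes as reference.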
row,Sequence,PBM binding z-score
1,TCTCGGAGGACATGAAGGTCAGAGCTTTCCAGAG,1.2
2,GGAACCAGGGCAAAGTTGATAGCATCTGTCGACG,0.747
3,CGTCCAAGGTCAATGCTAGGTCAGTGAAAGCATT,3.1
4,CAAACTACGTCACCGGAAGGTCAAAGTCCGCATG,2.03
5,TCTAGCAGGCCAGATGGTCACTCAAGAGGTACGG,-1.21
6,AGAATGAGGTTACCAAAGATCAGGGCAACGCTTG,0.728
7,GCTCGGAGGACAAGGTCAGAGCCTTGTCCGTAGA,0.502
8,GCTACTGGGGCAAAGCAGGTTACCATAAGGTTGG,-0.451
9,TCTATTAGTTGACGGGCAACCGACGAGTCCGTTT,0.718
10,TCACACAGGTGAAGGTAACTCAGGTACGCAGTCG,0.257
11,TCATATAGGTAAAAGGAGAAAGTCGGTGTGGTAA,0.471
12,ATCTCTAGGGAAAAGTTCAGTGAATCCCGAGGAT,1.22
13,CGTCCACGGTCAAGGTCAGTGAAAGAGACTCGAA,0.791
14,CCTCCAAGGTCAATGCTAGGTCAGTGAAAGCATT,2.71
15,CCAGACAGGTGAGAAGGTAACACAGCCTCGATTA,0.124
16,TAGCCTAGGTCAAGGGCCAGTATACCACGCGAAC,0.272
17,CCTAGTTGGTCAGAAGGTCACACACCGGATATGA,2.21
18,CGTCAAAATTCAACTAAGGTAACGTAAAGCACGC,0.233
19,ATCTCTAGGTAAAGTTCAGTGATAGATCGATAGA,2.09
20,TCTTGTAAATCAGCAGGTTAAGAAAGCTGGCCAA,-0.269

row,Sequence,PBM binding z-score
1,ATACCAAGGTGACCGTGAGGTCGTTGATACTAAC,2.81
2,CTACCCAGGTGAACAAGGTCGTTGATTACTATTC,1.92
3,AGAAGGAGGTTATACGTAGATCAGGGAAGAAAGT,0.752
4,CCTACTGGGCCACGCAAGGTCATTGATTCAGTGA,2.93
5,GTACCAAGGTGAATAGGTTGTTGATGAGTAGGCG,0.391
6,TCATATAGGTAATACAGGTGAAAGCCGGCATCTA,0.67
7,CCGACTGGGGCATAAGGTCACCATAAGCCAGCCC,1.77
8,TGAATGAGGTTCAAGATCAGGGAACGTGGCGTCG,1.64
9,CGTCAAAGTTCAACTAAGGAAACGTAAAGCACGC,3.88
10,AGAACGAGGGCACGCTGATTTGATAGCAGAGTAG,0.667
11,CGTCAAAGTTCAAGGTAACGTACCAGAAAGCAGC,3.21
12,TAGCCTAGGGCATGCGGGCCAGTATAGTGTCGGC,-0.907
13,TCTTGTAGAGCAAAGGTTAAGAAAGCCGAAGCCT,-0.734
14,CCGACTGGGGCAAGGTTACCTTAACGCACAGCCA,-0.391
15,CCAGACAGGTGAGAAGGTCACTCAGCCTCGATTA,1.36
16,CCTACTGGGCCCTTCAGAGGTCATTGATCATATG,3.23
17,CCTGGTAGGTCATGGTCAGCTAATCTACAGTATG,0.706
18,CCTTACGGGACACTGACAGGTTATAGCATTTGGA,-0.0453
19,TCGAGTAGGTTACCAATGGGGCATTCACCTTTCT,-0.574
20,ACTTACGGGTCAACGAGGTTATTGCACGCGTATA,4.35
